For some of these results: Results with a measured potency or affinity are listed apart.
Experiments:
Design in all cases: scale not given: direction of the effect not stated beside the values
[1] = target: Protein translocase subunit SecA (Escherichia coli (strain K12)) (UniProt P10408); assay: Assay to Identify E. coli SecA ATPase Inhibitors; type: functional; conditions: 30 µM
[2] = target: T1, Ubiquitin-activating enzyme e1, putative (Leishmania donovani (strain BPK282A1)) (UniProt E9BSI1); assay: Leishmania donovani Ubiquitin Activating Enzyme (LdE1); type: functional; conditions: 30 µM
T1 sequence (whole entry): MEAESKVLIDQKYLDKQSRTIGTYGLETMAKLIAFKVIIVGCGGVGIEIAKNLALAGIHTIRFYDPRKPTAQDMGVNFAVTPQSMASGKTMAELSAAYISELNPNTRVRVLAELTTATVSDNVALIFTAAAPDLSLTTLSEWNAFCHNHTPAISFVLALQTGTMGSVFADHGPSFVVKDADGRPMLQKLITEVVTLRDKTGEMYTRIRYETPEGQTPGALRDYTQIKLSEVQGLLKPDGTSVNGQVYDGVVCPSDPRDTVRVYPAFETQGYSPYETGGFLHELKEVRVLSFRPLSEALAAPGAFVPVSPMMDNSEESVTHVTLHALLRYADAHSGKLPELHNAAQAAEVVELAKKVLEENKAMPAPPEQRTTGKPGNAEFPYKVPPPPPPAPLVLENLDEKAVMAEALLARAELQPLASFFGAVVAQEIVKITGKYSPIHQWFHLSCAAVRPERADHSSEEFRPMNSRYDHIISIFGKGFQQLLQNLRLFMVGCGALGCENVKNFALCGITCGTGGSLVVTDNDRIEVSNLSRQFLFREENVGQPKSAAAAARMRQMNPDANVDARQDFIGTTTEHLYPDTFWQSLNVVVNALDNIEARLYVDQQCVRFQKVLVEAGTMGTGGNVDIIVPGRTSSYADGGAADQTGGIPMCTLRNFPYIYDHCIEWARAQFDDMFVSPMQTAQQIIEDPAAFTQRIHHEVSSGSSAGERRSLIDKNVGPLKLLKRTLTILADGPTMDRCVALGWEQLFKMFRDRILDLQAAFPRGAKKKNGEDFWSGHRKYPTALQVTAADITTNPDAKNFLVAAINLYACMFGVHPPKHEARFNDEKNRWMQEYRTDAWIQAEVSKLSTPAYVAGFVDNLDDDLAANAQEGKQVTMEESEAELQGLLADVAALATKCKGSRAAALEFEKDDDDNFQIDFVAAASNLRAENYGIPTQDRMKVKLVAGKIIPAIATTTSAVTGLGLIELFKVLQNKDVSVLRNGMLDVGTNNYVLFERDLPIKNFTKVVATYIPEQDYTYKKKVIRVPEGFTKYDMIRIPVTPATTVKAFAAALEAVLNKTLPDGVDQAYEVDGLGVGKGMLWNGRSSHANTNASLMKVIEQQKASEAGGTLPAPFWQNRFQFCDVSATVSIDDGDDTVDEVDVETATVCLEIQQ

[3] = target: AMP-activated protein kinase, AMPK (Homo sapiens) (UniProt P54646+O43741+P54619+Q9UGJ0+Q9Y478+Q13131+Q9UGI9); assay: AMP-dependent Kinase enzyme assay. An in vitro enzyme assay that detects ADP turnover that is directly proportional to AMPK activity. This uses naive AMPK that is activated during the assay with MK-8722; type: functional; conditions: 30 µM
[4] = target: Sialic acid-binding Ig-like lectin 9 (Homo sapiens) (UniProt Q9Y336); assay: Hs-Siglec9 ALPHAscreen SOP 20170721; conditions: 10 µM
Sequence of Sialic acid-binding Ig-like lectin 9 (Homo sapiens) (Q9Y336 whole entry): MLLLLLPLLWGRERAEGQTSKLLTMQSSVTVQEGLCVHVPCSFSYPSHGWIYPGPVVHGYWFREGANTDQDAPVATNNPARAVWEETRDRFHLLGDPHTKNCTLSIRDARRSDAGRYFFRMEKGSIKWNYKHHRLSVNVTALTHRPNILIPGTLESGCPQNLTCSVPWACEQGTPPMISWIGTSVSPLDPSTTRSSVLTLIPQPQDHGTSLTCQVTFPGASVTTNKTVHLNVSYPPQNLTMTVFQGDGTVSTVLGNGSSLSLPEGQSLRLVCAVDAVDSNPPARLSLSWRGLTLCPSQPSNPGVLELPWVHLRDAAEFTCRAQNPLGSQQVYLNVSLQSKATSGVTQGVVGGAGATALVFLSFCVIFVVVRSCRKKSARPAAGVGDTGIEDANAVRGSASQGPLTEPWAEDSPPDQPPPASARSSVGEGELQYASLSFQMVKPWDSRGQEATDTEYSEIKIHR

Trypanosoma cruzi = assay: Trypanosoma cruzi phosphomannomutase and mannose-1-phosphate guanylyltransferase assay; type: functional; conditions: 10 µM
[5] = target: T2, Arginase-2, mitochondrial (Homo sapiens) (UniProt P78540); assay: in vitro enzyme assay to detect the production of urea directly proportional to the activity of Arginase II; type: functional; conditions: 33.3 µM; further: in the data most compounds retested in dose-response had high values
T2 sequence (whole entry): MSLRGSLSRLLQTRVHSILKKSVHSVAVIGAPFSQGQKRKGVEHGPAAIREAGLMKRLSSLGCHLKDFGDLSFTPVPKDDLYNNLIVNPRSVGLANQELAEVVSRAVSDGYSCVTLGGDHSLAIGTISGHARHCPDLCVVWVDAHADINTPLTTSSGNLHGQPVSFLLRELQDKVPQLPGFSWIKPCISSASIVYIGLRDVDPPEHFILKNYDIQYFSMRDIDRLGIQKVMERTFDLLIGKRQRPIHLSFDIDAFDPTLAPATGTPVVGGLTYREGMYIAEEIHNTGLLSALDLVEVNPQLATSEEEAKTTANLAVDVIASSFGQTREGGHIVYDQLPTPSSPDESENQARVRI

[6] = target: T3, Proteasome subunit beta (Trypanosoma cruzi) (UniProt O96673); assay: Trypanosoma cruzi proteasome chymotrypsin-like activity (TcProtChymo) assay.; further: in the data most compounds retested in dose-response had high values; type: functional; conditions: 9.37 µM
T3 sequence (whole entry): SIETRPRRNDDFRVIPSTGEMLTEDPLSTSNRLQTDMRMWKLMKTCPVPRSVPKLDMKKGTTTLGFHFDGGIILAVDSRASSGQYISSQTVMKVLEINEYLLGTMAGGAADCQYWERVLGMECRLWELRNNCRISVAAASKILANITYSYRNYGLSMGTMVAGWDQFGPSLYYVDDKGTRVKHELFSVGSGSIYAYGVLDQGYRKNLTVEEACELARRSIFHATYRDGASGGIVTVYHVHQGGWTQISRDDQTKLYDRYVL

Homo sapiens = species on record: Homo sapiens; assay: To identify inhibition of the IFN signalling (Jak-Stat) pathway via expression of an eGFP reporter gene under the control of an IFN-stimulated response element (ISRE) containing MxA promoter.; type: functional; conditions: 30 µM
[7] = target: T4, Tyrosyl-tRNA synthetase, putative (Trypanosoma cruzi (strain CL Brener)) (UniProt Q4DSP6); assay: Trypanosoma cruzi tyrosyl tRNA synthetase (TcYRS) _High Tyrosine SOP; type: functional; conditions: 30 µM; further: in the data most compounds retested in dose-response had high values
T4 sequence (whole entry): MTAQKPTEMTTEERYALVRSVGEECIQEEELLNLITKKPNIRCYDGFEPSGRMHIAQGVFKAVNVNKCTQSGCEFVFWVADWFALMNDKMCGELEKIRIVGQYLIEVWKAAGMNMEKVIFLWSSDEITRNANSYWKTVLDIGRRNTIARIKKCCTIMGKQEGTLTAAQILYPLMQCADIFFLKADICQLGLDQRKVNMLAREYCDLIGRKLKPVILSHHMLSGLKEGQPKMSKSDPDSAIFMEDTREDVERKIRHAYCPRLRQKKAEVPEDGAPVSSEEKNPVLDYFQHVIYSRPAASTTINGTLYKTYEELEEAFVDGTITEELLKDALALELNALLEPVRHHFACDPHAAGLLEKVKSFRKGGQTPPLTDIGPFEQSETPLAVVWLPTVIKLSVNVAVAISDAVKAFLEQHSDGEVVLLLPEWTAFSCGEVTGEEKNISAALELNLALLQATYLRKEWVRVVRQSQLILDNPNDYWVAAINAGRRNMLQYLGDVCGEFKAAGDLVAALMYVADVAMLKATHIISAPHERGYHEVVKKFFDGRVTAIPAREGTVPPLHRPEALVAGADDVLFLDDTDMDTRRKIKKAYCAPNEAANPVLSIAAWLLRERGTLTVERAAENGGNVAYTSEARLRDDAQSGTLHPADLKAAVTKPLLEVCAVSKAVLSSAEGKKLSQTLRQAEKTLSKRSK

[8] = target: T4, Tyrosyl-tRNA synthetase, putative (Trypanosoma cruzi (strain CL Brener)); assay: Trypanosoma cruzi tyrosyl tRNA synthetase (TcYRS) SOP; type: functional; conditions: 30 µM
[9] = target: Chromo domain-containing protein 1 (Saccharomyces cerevisiae (strain ATCC 204508 / S288c) (Baker's yeast)) (UniProt P32657); assay: ScCHD-1 Enzyme Inhibition Assay; type: functional; conditions: 30 µM; further: in the data most compounds retested in dose-response had high values
Sequence of Chromo domain-containing protein 1 (Saccharomyces cerevisiae (strain ATCC 204508 / S288c) (Baker's yeast)) (P32657 whole entry, the tested form may be a part): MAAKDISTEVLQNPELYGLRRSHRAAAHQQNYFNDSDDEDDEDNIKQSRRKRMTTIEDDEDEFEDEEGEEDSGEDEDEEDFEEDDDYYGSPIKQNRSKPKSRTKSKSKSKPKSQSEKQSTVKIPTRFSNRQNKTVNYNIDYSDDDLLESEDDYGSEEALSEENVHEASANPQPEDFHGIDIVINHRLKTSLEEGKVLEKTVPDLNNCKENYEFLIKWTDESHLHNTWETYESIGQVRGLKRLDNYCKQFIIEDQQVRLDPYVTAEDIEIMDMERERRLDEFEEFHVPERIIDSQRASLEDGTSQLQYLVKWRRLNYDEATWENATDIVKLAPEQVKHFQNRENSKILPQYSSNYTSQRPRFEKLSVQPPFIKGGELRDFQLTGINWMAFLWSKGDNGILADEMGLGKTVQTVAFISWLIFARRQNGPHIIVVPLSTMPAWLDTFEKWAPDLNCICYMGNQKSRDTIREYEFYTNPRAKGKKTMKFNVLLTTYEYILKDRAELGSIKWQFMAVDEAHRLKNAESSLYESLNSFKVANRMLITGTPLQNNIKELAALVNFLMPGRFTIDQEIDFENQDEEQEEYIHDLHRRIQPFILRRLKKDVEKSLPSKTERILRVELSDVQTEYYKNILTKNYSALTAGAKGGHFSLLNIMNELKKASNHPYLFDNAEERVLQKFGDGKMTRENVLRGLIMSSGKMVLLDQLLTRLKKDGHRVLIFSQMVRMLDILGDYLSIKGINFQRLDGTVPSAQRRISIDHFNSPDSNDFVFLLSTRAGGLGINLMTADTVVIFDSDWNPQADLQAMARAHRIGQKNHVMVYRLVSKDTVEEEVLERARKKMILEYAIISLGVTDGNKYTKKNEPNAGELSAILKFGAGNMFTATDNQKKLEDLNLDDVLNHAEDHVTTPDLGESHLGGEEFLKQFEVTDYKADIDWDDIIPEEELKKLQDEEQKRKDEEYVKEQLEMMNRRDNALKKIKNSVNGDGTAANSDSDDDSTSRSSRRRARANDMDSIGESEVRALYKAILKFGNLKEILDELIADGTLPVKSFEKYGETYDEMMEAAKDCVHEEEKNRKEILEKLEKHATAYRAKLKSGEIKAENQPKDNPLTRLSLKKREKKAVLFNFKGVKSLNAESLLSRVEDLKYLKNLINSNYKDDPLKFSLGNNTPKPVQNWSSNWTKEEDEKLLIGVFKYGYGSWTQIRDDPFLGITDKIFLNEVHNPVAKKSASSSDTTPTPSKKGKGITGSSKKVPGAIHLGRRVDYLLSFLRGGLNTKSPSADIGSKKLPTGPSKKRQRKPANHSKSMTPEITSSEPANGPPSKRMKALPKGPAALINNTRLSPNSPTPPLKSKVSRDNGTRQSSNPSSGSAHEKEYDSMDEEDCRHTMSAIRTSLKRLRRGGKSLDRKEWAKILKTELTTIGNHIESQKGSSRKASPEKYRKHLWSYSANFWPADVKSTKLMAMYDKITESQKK

Sequence of Protein translocase subunit SecA (Escherichia coli (strain K12)) (P10408 whole entry): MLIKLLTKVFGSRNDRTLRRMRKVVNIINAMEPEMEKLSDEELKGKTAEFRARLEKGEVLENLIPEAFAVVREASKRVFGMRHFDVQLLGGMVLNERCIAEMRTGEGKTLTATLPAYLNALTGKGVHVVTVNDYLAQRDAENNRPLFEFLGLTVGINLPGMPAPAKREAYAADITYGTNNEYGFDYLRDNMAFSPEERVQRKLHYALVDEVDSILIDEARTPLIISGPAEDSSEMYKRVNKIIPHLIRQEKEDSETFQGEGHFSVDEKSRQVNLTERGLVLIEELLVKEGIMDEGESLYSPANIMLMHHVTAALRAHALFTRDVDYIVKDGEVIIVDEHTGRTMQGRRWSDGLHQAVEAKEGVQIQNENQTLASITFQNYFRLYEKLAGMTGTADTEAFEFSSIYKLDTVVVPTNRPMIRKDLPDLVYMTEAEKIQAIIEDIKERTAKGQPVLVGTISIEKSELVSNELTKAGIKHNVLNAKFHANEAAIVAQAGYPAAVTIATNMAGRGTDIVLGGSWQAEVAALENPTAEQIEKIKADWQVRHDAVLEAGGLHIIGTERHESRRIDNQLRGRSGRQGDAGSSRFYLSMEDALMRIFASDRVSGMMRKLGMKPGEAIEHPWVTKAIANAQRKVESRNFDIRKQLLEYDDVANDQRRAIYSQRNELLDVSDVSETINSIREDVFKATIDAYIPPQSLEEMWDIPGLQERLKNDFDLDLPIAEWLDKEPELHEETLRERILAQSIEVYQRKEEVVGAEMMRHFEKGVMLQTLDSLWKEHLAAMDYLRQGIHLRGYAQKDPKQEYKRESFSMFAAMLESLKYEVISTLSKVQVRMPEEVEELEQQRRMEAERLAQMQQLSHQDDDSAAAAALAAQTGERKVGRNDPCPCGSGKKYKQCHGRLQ

Compound	Percent Effect [1]	Percent Effect [2]	Percent Effect [3]	Percent Effect [4]	Percent Effect (Trypanosoma cruzi)	Percent Effect [5]	Percent Effect [6]	Percent Effect (Homo sapiens)	Percent Effect [7]	Percent Effect [8]	Percent Effect [9]
Cc1[nH]ncc1CCCNC(=O)Nc1ccc(C#N)cc1	-1.53%	5.41%	8.53%	1.92%	3.28%	2.38%	7.41%	15.2%	7.94%	9.76%	-1.92%
CC(C)(C)c1n[nH]c(C2CN(C(=O)c3csnn3)CCO2)n1 (stereo not drawn)	-8.03%	18.4%	-1.35%	7.53%	7.5%	1.18%	2.4%	6.98%	6.38%	15.6%	-19.5%
CNC(=O)Cn1cc(C#N)c(=O)c2cc(Br)ccc21	-5.47%	13.3%	-4.43%	16.9%	7.3%	7.29%	15.2%	9.36%	3.83%	13.6%	38.7%
CC(C)OCCCNC(=O)CS(=O)(=O)Cc1ccc(Cl)c(Cl)c1	-6.75%	5.2%	9.19%	-7.16%	-5.8%	-1.78%	9.63%	33.8%	3.88%	12.2%	-5.85%
O=C(N1CCCC1)N1CCc2ncnc(C3CCOC3)c2CC1 (stereo not drawn)	2.86%	-2.67%	9.11%	2.99%	-0.591%	3.5%	7.14%	3.4%	3.19%	-1.28%	-1.1%
O=C1N(Cc2ccc(F)c(F)c2)CCCC12CCN(C1CCSCC1)C2 (stereo not drawn)	-4.12%	-8%	-4.64%	30.2%	9.25%	23.4%	9.77%	3.27%	15.8%	25.9%	0.965%
CN(C)CC(=O)N1C[C@@H]2CC[C@H](Oc3ccccc3Cl)[C@@H]2C1	-5.55%	-4.05%	9.46%	5.31%	-2.17%	-3.48%	-2.5%	6.65%	-1.07%	3.9%	9.09%
Cc1cc(C)n(CC2CCCN2CC(=O)NC2CCOCC2)n1 (stereo not drawn)	-8.59%	10.4%	1.94%	3.84%	-3.93%	2.13%	3.21%	-10%	1.94%	9.76%	-3.99%
